Experimental data taken from PubChem BioAssay (NCI).
Compounds without any hit were thinned out: in the full panel of roughly 83,000, 20% have a hit.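 Treatment: one concentration, 48 hours, 96-well format. Scoring: percent growth, with anything below 10 considered active.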 Active and inactive are the calls of the source.

Columns and labels:
Assay in all cases: NCI-60 one-dose screen, 48 h (100 = growth as untreated, 0 = no growth, -100 = all killed)
Settings in all cases: 10 µM unless noted
DU-145 prostate = tested on: DU-145 prostate
K-562 leukemia = tested on: K-562 leukemia
MALME-3M melanoma = tested on: MALME-3M melanoma
MDA-MB-231 breast = tested on: MDA-MB-231 breast
RXF 393 renal = tested on: RXF 393 renal
SF-268 CNS = tested on: SF-268 CNS
SF-295 CNS = tested on: SF-295 CNS
SF-539 CNS = tested on: SF-539 CNS
UACC-257 melanoma = tested on: UACC-257 melanoma
M14 melanoma = tested on: M14 melanoma
HT29 colon = tested on: HT29 colon
SNB-75 CNS = tested on: SNB-75 CNS
SNB-19 CNS = tested on: SNB-19 CNS
U251 CNS = tested on: U251 CNS
PC-3 prostate = tested on: PC-3 prostate
SK-MEL-5 melanoma = tested on: SK-MEL-5 melanoma
UACC-62 melanoma = tested on: UACC-62 melanoma
LOX IMVI melanoma = tested on: LOX IMVI melanoma
SK-MEL-28 melanoma = tested on: SK-MEL-28 melanoma

Measured: growth

Clc1ccc(-c2c3ccc(=[N+]4CCCCC4)cc-3oc3cc(N4CCCCC4)ccc23)cc1
active: DU-145 prostate -91.7% | K-562 leukemia -34.1% | MALME-3M melanoma -76.4% | MDA-MB-231 breast -81.7% | RXF 393 renal -91.2% | SF-268 CNS -89.6% | SF-295 CNS -72.6% | SF-539 CNS -93.4% | UACC-257 melanoma -78.5% | M14 melanoma -92.7% | HT29 colon -82.3% | SNB-75 CNS -70.1% | SNB-19 CNS -90% | U251 CNS -79.6% | PC-3 prostate -71.2% | SK-MEL-5 melanoma -95.4% | UACC-62 melanoma -87.1% | LOX IMVI melanoma -70.2% | SK-MEL-28 melanoma -91.4%

Cc1ccc(S(=O)(=O)Oc2cc(OS(=O)(=O)c3ccc(C)cc3)cc(OS(=O)(=O)c3ccc(C)cc3)c2)cc1
inactive: DU-145 prostate 108% | K-562 leukemia 94.4% | MALME-3M melanoma 133% | MDA-MB-231 breast 92.2% | RXF 393 renal 99.6% | SF-268 CNS 99% | SF-295 CNS 86.9% | SF-539 CNS 95% | UACC-257 melanoma 104% | M14 melanoma 108% | SNB-75 CNS 95.4% | SNB-19 CNS 104% | U251 CNS 108% | PC-3 prostate 86.9% | SK-MEL-5 melanoma 94.4% | UACC-62 melanoma 86.1% | LOX IMVI melanoma 98.1% | SK-MEL-28 melanoma 112%

CCN(CCNc1ccc(C)c2sc3ccccc3c(=O)c12)CC(C)(C)O
inactive: DU-145 prostate 95.7% | MALME-3M melanoma 89.1% | MDA-MB-231 breast 78% | RXF 393 renal 74.7% | SF-268 CNS 83.3% | SF-539 CNS 78.9% | UACC-257 melanoma 95.9% | M14 melanoma 73.2% | HT29 colon 39.2% | SNB-75 CNS 73.7% | SNB-19 CNS 78% | U251 CNS 49.7% | PC-3 prostate 71.4% | SK-MEL-5 melanoma 75.9% | UACC-62 melanoma 53.6% | LOX IMVI melanoma 54.4% | SK-MEL-28 melanoma 79.6%
active: K-562 leukemia -34.5% | SF-295 CNS -17.6%
